# Results published in PubChem BioAssay.
# Calls of active or inactive are those of the source.
# What was measured:
# [1] = small molecules captured by biotinylated probe aFSTL3 – biochemical, small-molecule microarray, fluorescence 635/667, stem cell growth factor project, primary screen (AID 1064); conditions: higher = more signal;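 also: measures binding of the biotinylated anti-FSTL3 antibody to printed compounds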
# [2] = binders from COS7 lysate, DM2A8 probe, primary screen, torsin A project, cell lysate, small-molecule microarray, fluorescence 635/667 (AID 1065); conditions: higher = more signal, COS7 lysate expressing mutant human TOR1A
# [3] = small molecules captured by biotinylated probe aFGF2 – biochemical, small-molecule microarray, fluorescence 635/667, stem cell growth factor project, primary screen (AID 1067); conditions: higher = more signal;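 also: measures binding of biotinylated aFGF2 protein to printed compounds on slides; z-score merges feature fluorescence and signal-to-noise across triplicate slides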
# [4] = small molecules captured by biotinylated probe aFGF10 – biochemical, small-molecule microarray, fluorescence 635/667, stem cell growth factor project, primary screen (AID 1071); conditions: higher = more signal;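 also: score merges 667 nm spot intensity and signal to noise from triplicate slides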
# [5] = molecular target: Neurogenic locus notch homolog protein 2 (Homo sapiens) (UniProt Q04721); experiment: small molecules binding Notch2 protein – biochemical, small-molecule microarray, 635 nm fluorescence, stem cell growth factors, primary screen (AID 1073); conditions: higher = more signal
# [6] = molecular target: Pro-neuregulin-1, membrane-bound isoform (Homo sapiens) (UniProt Q02297); experiment: small molecules binding neuregulin-1 protein – biochemical, small-molecule microarray, fluorescence 635/667, psychiatric disease protein project, primary screen (AID 1075); conditions: NRG1 binding, 635 nm fluorescence, higher = more signal;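 also: score combines 667 nm spot fluorescence with signal to noise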
# [7] = tested on: Neuregulin-1 EGF-like domain; experiment: small molecules binding NRG1 EGF domain – biochemical, small-molecule microarray, 635 nm fluorescence, primary screen (AID 1081); conditions: higher = more signal;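 also: binding of the protein to compounds printed on small-molecule microarray slides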
# [8] = FRG1 expression reporter modulators in myotubes – cell-based, C2C12 myotubes, firefly/Renilla luciferase, luminescence, FRG1 inhibition for FSHD, primary screen (AID 1084); conditions: FRG1 promoter luciferase, higher = more signal, called active from +8 up or from −8 down
# [9] = small molecules captured by biotinylated probe aFST – biochemical, small-molecule microarray, fluorescence 635/667, stem cell growth factor project, primary screen (AID 1086); conditions: higher = more signal;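 also: score merges 667 nm fluorescence with signal-to-noise of each printed compound spot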
# [10] = binders of probe aHhip on microarray, primary screen, stem cell growth factor project, biochemical, small-molecule microarray, fluorescence 635/667 (AID 1087); conditions: higher = more signal;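 also: score merges spot fluorescence at 667nm with spot signal to noise ratio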
# Sequence of Neurogenic locus notch homolog protein 2 (Homo sapiens) (Q04721 whole entry, looked up, canonical isoform): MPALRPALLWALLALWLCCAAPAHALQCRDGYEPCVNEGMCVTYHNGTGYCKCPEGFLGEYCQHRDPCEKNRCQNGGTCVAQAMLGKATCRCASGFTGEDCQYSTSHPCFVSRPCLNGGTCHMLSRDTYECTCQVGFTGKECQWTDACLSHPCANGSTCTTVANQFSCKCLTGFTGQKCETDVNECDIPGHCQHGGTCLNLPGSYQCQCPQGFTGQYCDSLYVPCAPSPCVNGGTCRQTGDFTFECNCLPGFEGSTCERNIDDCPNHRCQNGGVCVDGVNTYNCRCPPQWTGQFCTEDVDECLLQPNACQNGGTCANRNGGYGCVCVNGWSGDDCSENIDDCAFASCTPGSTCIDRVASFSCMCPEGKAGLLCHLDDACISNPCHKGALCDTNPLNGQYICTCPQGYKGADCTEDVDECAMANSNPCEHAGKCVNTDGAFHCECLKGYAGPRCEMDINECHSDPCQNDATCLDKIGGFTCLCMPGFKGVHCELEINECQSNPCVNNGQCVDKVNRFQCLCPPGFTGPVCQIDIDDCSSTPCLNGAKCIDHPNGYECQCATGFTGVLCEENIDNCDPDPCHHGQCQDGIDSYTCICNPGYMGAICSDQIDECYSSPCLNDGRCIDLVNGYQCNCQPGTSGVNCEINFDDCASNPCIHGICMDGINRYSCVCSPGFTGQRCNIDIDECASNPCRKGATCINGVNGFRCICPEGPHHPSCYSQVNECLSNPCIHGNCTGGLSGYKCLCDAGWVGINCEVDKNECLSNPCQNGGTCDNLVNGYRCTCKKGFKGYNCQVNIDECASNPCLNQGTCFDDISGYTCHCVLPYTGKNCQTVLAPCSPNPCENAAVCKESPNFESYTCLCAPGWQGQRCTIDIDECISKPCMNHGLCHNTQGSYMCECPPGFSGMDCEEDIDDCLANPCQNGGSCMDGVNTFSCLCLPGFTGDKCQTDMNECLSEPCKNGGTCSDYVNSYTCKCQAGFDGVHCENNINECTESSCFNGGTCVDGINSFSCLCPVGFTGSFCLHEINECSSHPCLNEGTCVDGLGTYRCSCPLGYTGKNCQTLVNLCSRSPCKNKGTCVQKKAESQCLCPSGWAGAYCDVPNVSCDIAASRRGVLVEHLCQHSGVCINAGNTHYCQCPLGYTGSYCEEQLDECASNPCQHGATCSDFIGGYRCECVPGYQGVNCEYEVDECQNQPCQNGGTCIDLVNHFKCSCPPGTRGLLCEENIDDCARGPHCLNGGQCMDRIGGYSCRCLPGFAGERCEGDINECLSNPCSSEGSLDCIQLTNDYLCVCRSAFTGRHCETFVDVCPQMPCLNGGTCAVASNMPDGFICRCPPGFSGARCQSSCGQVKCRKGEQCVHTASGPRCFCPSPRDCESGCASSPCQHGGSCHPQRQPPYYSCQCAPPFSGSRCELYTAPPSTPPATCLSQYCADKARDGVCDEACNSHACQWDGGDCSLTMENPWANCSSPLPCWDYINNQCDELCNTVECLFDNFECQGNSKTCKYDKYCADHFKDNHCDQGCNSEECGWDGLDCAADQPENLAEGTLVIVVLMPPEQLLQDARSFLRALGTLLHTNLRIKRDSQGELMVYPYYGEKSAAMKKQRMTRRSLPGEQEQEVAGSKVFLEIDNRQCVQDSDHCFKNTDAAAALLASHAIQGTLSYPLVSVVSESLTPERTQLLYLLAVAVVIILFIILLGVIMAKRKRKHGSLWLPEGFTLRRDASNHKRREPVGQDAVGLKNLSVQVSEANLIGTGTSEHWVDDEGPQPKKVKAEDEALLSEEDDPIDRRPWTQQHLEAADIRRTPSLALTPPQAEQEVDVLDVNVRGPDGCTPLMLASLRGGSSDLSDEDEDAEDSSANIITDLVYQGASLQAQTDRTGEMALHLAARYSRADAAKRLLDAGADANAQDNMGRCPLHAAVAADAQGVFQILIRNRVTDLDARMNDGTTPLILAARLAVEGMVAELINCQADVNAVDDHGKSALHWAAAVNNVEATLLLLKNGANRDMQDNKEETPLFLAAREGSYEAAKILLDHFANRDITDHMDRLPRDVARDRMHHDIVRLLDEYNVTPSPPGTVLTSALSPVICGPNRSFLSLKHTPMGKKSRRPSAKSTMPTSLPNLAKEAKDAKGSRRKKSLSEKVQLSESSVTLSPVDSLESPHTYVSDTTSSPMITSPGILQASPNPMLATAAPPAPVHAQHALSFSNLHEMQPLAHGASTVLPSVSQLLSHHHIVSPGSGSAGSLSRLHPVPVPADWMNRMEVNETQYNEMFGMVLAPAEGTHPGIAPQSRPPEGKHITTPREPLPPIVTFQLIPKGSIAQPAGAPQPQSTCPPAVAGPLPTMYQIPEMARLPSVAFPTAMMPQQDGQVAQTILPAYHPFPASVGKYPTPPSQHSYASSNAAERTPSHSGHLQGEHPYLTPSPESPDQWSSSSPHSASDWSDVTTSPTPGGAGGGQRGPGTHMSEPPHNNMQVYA
# Sequence of Pro-neuregulin-1, membrane-bound isoform (Homo sapiens) (Q02297 whole entry, looked up, the tested form may be a part, canonical isoform): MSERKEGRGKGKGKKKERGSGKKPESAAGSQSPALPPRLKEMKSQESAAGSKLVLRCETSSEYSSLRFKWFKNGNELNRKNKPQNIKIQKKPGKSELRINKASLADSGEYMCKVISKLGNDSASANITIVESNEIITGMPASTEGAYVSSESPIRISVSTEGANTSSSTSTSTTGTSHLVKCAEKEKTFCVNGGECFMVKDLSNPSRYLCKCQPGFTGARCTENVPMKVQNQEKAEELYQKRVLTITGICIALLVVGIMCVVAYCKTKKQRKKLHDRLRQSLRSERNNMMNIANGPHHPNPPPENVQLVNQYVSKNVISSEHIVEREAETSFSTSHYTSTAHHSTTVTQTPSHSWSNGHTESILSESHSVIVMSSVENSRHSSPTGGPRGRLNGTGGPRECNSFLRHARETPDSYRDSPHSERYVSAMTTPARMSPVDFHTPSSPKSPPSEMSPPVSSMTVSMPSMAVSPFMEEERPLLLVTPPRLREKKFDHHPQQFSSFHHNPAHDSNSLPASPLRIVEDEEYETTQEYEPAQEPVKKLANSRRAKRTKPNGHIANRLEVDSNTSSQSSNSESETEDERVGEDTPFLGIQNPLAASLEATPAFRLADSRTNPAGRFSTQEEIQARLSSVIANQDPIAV
SMILES,composite z-score [1],composite z-score [2],composite z-score [3],composite z-score [4],composite z-score [5],composite z-score [6],composite z-score [7],z-score [8],composite z-score [9],composite z-score [10]
COC(=O)CC=C[C@@H](C)[C@@H](C=NOCC[C@@H]1C=C[C@H](OC(C)=O)[C@@H](COC(C)=O)O1)OC,-0.413,0.174,0.0144,0.502,0.193,-0.0568,0.813,0.799 (inactive),0.0492,0.0053
CON=C[C@@H](C)[C@H](OCc1ccccc1)C(C)C,0.797,0.0789,-0.138,-0.0499,-0.12,-0.575,-0.502,0.538 (inactive),-0.0062,0.0373
COc1cccc([C@H]2Oc3ccc(OC)cc3C(=NOC[C@@H](C)[C@H](OCc3ccccc3)C(C)C)[C@@H]2O)c1,-0.108,0.435,-0.004,0.431,0.203,-0.201,0.686,3.29 (inactive),1.33,0.0274
COC(=O)CC=C[C@@H](C)[C@@H](C=NO[C@H](C)c1cn([C@H](CO)Cc2ccccc2)nn1)OC,-0.42,0.44,-0.0867,0.257,-0.0484,-0.0545,0.516,0.0621 (inactive),0.0782,0.189
CCOC(=O)C1=NO[C@]2(C=C(Br)C3(OCCCO3)[C@H]3O[C@H]32)C1,0.0733,2.19,-0.116,-0.229,-0.212,-0.722,-0.208,0.293 (inactive),-0.132,-0.0726
O=c1n(-c2ccccc2)c(=O)n2n1CC[C@@H]1C(=NOCc3ccccc3)[C@H]3O[C@H]3[C@@H](O)[C@@H]12,-0.489,-0.285,-0.0494,0.472,-0.267,-0.0644,-0.338,-0.354 (inactive),-0.0869,-0.284
C#CCCCON=C1[C@H]2CCn3c(=O)n(-c4ccccc4)c(=O)n3[C@H]2[C@H](O)[C@@H]2O[C@H]12,-0.306,0.0575,-0.24,0.201,0.47,-0.0335,0.478,-1.91 (inactive),0.212,-0.134
C[C@@H](c1ccccc1)N1C(=O)[C@H]2[C@H]3[C@H](O)[C@H](O)CC(=NO[C@@H]4O[C@H](CO)[C@@H](O)[C@H](O)[C@H]4O)[C@@H]3CC[C@H]2C1=O,-0.395,0.764,-0.0428,0.306,0.641,-0.319,0.752,0.19 (inactive),0.205,-0.0618
Cc1ccc(S(=O)(=O)NC(CCc2ccccc2)CC(=O)C(C)(C)C)cc1 (stereo not given),-0.651,0.339,-0.228,0.711,0.747,0.132,0.459,-3.04 (inactive),0.195,-0.261
Cc1cc2c(nc1C)CCCCN2CC(C)ON=C[C@@H](C)[C@H](OCc1ccccc1)C(C)C (stereo not given in full),-0.0674,-0.777,-0.307,-1.05,-1.38,-0.317,-0.366,-0.154 (inactive),-0.514,-0.0994
CCCCC#C[C@@H]1C=C[C@H](Oc2ccc(C(=O)OC)cc2)[C@@H](COC(=O)OCC)O1,-0.367,0.956,-0.0874,0.495,0.65,0.338,0.733,-2.03 (inactive),0.153,0.178
CC(=O)Nc1ccc([C@@H]2N[C@H](C(=O)O)CC[C@H]2C)cc1,-0.508,0.301,-0.135,0.426,0.785,0.0589,0.151,0.564 (inactive),0.296,-0.0618
CCOC(=O)[C@H](CC(C)C)NC(=O)CCC1CC(OC(=O)NCc2cccc3ccccc23)CC2(CCCC(COC(=O)NCCC(C)C)O2)O1 (stereo not given in full),-0.403,0.141,-0.0547,0.176,0.193,-0.0205,0.602,0.164 (inactive),-0.128,0.003
COc1cccc([C@H]2Oc3ccc(OC)cc3C(=NOC[C@@H](O)[C@H]3O[C@@H]4OC(C)(C)O[C@@H]4[C@H]3O)[C@@H]2O)c1,-0.117,0.146,-0.0533,0.289,0.533,-0.242,0.54,5.07 (inactive),0.149,-0.194
CCOC(=O)[C@H](Cc1ccccc1)NC(=O)CCC1CC(OC(=O)NCCc2ccc(F)cc2)CC2(CCCC(COC(=O)NCCc3ccc(Cl)cc3)O2)O1 (stereo not given in full),-0.431,-0.0057,-0.0523,0.248,0.622,0.843,0.872,0.301 (inactive),0.233,0.0623
COC(=O)[C@H](C)NC(=O)CCC1CC(OC(=O)NCCc2ccc(F)cc2)CC2(CCCC(COC(=O)NCCC(C)C)O2)O1 (stereo not given in full),-0.279,-0.0132,-0.0407,1.11,0.824,1.26,0.888,0.033 (inactive),0.281,-0.13
CC(=O)OC[C@H]1O[C@H](CCON=C2[C@H]3CCn4c(=O)n(-c5ccccc5)c(=O)n4[C@H]3[C@H](O)[C@@H]3O[C@H]23)C=C[C@@H]1OC(C)=O,-0.47,0.141,-0.0218,0.448,0.57,-0.147,0.18,-0.513 (inactive),0.476,0.163
CC(CCN1CCc2nc(-c3ccccc3)c(-c3ccccc3)cc2C1)=NOC[C@@H](O)COCc1ccco1,-0.278,0.424,-0.0598,0.111,0.303,0.268,0.792,0.515 (inactive),-0.0187,-0.261
COC(=O)CC=C[C@@H](C)[C@@H](C=NO[C@@H]1O[C@H](COC(C)=O)[C@@H](OC(C)=O)[C@H](OC(C)=O)[C@H]1OC(C)=O)OC,-0.48,1.26,0.0167,-0.41,1.03,-0.617,-1.05,0.572 (inactive),0.354,0.189
C[C@@H](c1ccccc1)N1C(=O)[C@H]2[C@H]3[C@H](O)[C@H](O)CC(=O)[C@H]3CC[C@H]2C1=O,-0.483,0.107,-0.0878,0.443,0.896,0.286,0.477,-0.12 (inactive),0.0442,-0.0994
CO[C@H]1COC(=O)CCC[C@@H](C)[C@H](OC)COC(=O)[C@@H](C)NC(=O)CC=C[C@@H]1C,-0.467,2.11,-0.235,-0.0534,-0.314,-0.523,-0.723,0.947 (inactive),0.0835,-0.0994
C[C@@H]1C=CCC(=O)OC[C@H]2O[C@@H](C=C[C@@H]2O)[C@H](C)C=CCC(=O)OC1,-0.711,2.13,-0.175,-0.32,-0.302,-1.03,0.765,-1.28 (inactive),-0.291,0.28
CO[C@H]1COC(=O)CC=C[C@H](C)[C@@H](OC)COC(=O)[C@H](C)COC(=O)CC=C[C@@H]1C,-0.687,1.34,-0.223,-0.562,-0.407,-0.785,-0.142,-0.387 (inactive),-0.176,0.0722
CC1O[C@H]2C3=C(C(=O)[C@@H]4O[C@@H]4[C@H]3O)[C@@H]1C1[C@@H](C)OC=C3[C@H](O)C4O[C@@H]4C(=NOCc4ccccc4)[C@]312 (stereo not given in full),-0.379,-0.488,-0.166,0.0246,0.112,-0.505,-0.0339,-1.15 (inactive),-0.123,-0.216
COc1cc(O)c(C(=O)C=Cc2ccc3c(c2)OCO3)c(OC)c1,-0.132,0.0414,0.0198,0.2,-0.877,-0.288,-0.927,-0.984 (inactive),-0.155,0.0238
CCOC(=O)NN=C1C[C@@H](O)[C@@H](O)[C@@H]2[C@@H]3C(=O)N(Cc4ccccc4)C(=O)[C@@H]3CC[C@H]12,-0.276,0.695,-0.124,0.164,0.287,-0.0283,-0.699,1.08 (inactive),0.0387,-0.223
Cc1ccc(S(=O)(=O)n2c3ccccc3c3nnc(C(=O)c4ccccc4)nc32)cc1,-0.474,0.338,-0.0603,0.316,0.197,-0.457,0.355,49.6 (active),0.141,-0.137
